This is an account of results in ChEMBL document CHEMBL1961873, “Compounds: GSK PKIS; Assays: Nanosyn kinase panel” (2012).

In test [1] the target is T1, Inhibitor of nuclear factor kappa-B kinase subunit epsilon (Homo sapiens) (UniProt Q14164).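 Further: reported values are averaged percent inhibition figures against human IKKε.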
T1 sequence (whole entry): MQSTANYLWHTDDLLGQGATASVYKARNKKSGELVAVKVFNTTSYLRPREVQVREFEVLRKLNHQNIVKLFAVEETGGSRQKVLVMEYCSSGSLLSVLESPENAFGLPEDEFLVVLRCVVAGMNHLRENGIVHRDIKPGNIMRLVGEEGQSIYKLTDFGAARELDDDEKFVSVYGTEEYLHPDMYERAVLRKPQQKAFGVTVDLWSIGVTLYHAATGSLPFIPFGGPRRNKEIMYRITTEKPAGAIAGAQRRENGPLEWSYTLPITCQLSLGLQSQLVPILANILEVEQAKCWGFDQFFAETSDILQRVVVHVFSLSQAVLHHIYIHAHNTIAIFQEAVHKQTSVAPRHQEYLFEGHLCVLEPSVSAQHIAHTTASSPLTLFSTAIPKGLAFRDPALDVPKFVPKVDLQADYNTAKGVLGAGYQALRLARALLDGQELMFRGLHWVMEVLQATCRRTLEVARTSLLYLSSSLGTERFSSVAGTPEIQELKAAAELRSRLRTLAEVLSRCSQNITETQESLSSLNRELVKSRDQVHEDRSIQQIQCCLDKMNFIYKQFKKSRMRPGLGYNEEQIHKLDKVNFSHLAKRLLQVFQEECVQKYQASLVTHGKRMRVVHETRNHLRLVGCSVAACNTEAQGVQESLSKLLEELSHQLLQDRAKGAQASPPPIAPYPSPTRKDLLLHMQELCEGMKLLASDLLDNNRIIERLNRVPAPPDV
As to conditions: at 1 µM.

In test [2] the target is T2, Serine/threonine-protein kinase Nek1 (Homo sapiens) (UniProt Q96PY6).
T2 sequence (whole entry): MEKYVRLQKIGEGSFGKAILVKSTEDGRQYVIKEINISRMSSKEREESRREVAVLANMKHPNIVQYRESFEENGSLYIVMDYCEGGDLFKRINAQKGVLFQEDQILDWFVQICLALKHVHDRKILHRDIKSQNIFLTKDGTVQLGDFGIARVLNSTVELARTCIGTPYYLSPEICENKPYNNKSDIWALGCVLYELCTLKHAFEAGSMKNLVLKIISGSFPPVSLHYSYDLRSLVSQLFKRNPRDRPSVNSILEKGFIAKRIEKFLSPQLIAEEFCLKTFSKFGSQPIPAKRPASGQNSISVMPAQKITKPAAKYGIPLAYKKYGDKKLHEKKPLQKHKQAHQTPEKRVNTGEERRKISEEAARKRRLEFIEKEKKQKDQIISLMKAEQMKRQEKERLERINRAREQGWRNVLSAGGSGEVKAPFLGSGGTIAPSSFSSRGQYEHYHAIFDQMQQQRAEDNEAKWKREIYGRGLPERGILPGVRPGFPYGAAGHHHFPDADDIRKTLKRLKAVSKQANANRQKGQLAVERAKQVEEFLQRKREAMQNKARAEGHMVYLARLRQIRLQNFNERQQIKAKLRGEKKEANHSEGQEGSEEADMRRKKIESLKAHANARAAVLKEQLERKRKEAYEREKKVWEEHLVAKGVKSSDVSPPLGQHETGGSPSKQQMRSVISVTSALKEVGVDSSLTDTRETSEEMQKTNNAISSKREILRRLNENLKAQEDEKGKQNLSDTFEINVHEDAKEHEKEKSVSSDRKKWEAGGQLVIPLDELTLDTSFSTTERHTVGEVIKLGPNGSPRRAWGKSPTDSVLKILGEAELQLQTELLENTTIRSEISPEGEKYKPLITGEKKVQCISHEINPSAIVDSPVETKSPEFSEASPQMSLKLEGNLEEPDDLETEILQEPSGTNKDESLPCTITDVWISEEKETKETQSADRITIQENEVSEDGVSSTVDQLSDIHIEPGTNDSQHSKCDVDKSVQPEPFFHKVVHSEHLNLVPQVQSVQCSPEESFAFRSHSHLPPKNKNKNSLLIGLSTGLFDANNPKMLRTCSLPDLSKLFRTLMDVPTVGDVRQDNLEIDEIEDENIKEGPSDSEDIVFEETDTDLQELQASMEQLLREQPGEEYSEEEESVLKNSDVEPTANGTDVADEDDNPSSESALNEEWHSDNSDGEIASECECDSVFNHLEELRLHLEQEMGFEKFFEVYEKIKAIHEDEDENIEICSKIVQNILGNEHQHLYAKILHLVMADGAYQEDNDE
As to conditions: at 0.1 µM.

For test [3], the target named is T2, Serine/threonine-protein kinase Nek1 (Homo sapiens). As to conditions: at 1 µM.
The target of test [4] is T3, Serine/threonine-protein kinase Nek2 (Homo sapiens) (UniProt P51955).
T3 sequence (whole entry): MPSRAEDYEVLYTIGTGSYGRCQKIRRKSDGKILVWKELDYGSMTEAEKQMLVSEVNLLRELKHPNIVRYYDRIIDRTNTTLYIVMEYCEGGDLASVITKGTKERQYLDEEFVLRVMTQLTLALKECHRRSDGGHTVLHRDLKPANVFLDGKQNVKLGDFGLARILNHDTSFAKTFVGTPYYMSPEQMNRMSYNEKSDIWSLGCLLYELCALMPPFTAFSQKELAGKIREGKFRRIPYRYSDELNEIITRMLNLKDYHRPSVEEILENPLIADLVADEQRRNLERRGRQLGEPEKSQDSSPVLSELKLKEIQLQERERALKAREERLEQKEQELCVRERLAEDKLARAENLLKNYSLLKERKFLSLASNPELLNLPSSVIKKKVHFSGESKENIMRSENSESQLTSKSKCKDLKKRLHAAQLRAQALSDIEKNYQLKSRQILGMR
As to conditions: at 0.1 µM.

The target of test [5] is T3, Serine/threonine-protein kinase Nek2 (Homo sapiens). As to conditions: at 1 µM.
Test [6] concerns the target Serine/threonine-protein kinase Nek6 (Homo sapiens) (UniProt Q9HC98). As to conditions: at 0.1 µM.
For test [7] the target is unchanged. As to conditions: at 1 µM.
The target in test [8] is Serine/threonine-protein kinase Nek7 (Homo sapiens) (UniProt Q8TDX7). As to conditions: at 0.1 µM.
For test [9] the target is unchanged. As to conditions: at 1 µM.
In test [10] the target is T4, Serine/threonine-protein kinase Nek9 (Homo sapiens) (UniProt Q8TD19).
T4 sequence (whole entry): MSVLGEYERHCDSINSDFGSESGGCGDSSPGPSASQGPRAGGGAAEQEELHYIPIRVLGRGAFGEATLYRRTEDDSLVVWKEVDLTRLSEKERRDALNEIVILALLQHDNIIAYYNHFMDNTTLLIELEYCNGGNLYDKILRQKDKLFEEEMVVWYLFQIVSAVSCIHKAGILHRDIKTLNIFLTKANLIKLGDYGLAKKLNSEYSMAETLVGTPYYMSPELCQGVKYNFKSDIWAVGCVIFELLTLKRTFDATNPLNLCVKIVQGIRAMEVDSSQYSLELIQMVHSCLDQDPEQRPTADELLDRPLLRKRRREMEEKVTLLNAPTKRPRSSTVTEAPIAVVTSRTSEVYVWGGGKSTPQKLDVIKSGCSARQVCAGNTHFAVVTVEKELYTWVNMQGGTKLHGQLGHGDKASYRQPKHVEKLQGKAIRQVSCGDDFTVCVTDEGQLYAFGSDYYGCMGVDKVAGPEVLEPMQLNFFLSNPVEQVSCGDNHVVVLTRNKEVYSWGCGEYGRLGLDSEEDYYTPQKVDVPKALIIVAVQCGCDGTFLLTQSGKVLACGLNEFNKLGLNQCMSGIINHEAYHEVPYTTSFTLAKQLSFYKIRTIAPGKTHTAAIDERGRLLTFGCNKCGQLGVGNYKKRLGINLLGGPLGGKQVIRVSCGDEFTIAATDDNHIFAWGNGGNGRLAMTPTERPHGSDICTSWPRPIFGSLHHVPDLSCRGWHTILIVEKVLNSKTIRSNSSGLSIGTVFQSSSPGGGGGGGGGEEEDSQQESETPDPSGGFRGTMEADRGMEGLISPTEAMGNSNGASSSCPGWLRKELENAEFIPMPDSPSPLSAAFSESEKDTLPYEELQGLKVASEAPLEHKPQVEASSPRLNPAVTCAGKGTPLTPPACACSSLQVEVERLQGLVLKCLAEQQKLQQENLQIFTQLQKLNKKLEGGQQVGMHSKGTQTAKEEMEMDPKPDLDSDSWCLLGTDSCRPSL
As to conditions: at 0.1 µM.

Test [11] addresses T4, Serine/threonine-protein kinase Nek9 (Homo sapiens). As to conditions: at 1 µM.
Test [12] addresses Serine/threonine-protein kinase PLK1 (Homo sapiens) (UniProt P53350). As to conditions: at 0.1 µM.
Test [13] shares this target. As to conditions: at 1 µM.
In test [14] the target is T5, Dual specificity protein kinase TTK (Homo sapiens) (UniProt P33981).
T5 sequence (whole entry): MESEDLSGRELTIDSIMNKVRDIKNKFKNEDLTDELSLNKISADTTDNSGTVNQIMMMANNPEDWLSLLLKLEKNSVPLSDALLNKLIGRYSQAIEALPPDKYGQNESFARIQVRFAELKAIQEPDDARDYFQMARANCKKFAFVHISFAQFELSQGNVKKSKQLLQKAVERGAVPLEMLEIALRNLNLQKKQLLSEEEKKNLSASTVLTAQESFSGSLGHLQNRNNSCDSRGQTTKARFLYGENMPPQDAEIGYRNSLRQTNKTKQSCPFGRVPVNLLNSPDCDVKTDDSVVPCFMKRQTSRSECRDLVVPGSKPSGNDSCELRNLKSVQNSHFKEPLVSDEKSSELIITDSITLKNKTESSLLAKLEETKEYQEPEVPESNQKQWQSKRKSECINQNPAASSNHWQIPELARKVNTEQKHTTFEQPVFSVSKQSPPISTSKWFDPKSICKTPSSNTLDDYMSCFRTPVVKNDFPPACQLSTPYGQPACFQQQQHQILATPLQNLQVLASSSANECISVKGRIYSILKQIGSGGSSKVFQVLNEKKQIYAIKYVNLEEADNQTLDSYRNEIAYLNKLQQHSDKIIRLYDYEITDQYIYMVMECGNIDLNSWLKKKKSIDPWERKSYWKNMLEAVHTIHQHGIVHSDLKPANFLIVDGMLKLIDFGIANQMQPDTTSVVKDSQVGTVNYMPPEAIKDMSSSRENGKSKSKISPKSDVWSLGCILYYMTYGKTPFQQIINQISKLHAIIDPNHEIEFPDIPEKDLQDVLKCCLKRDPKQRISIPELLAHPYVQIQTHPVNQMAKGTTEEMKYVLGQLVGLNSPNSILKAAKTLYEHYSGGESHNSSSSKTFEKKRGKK
As to conditions: at 0.1 µM.

The test system of test [15] is T6, Receptor-type tyrosine-protein kinase FLT3 (Homo sapiens), P36888 [D835Y].
T6 sequence (whole entry): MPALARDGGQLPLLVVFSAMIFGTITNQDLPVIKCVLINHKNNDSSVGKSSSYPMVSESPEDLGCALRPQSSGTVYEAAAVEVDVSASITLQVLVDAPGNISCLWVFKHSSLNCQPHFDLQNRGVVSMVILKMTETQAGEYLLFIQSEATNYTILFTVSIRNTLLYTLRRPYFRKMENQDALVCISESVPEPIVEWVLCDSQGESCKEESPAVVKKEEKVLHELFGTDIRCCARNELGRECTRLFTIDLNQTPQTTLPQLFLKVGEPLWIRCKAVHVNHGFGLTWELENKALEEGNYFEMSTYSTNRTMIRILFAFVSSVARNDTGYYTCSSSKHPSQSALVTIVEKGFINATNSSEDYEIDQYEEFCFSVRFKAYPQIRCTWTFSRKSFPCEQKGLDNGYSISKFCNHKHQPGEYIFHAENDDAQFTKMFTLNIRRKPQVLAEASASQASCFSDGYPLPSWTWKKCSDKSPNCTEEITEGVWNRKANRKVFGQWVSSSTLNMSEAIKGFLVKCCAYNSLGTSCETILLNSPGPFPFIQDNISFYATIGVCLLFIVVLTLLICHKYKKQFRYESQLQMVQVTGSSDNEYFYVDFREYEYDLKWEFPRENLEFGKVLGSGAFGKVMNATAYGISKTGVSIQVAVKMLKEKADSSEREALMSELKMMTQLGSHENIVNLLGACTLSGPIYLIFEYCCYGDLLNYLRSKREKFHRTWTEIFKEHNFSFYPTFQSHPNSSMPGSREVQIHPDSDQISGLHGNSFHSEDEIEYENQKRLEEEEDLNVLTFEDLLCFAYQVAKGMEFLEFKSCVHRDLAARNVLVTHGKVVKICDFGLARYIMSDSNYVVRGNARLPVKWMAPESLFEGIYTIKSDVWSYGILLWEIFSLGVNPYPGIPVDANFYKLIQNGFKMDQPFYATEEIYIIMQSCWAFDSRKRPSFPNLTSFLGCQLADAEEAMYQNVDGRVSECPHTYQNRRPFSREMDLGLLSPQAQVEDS
As to conditions: at 1 µM.

The target of test [16] is Vascular endothelial growth factor receptor 3 (Homo sapiens) (UniProt P35916). As to conditions: at 0.1 µM.
For test [17] the target is unchanged. As to conditions: at 1 µM.
Test [18] concerns the target Macrophage colony-stimulating factor 1 receptor (Homo sapiens) (UniProt P07333). As to conditions: at 0.1 µM.
Test [19] has the same target. As to conditions: at 1 µM.
Test [20] addresses Tyrosine-protein kinase Fyn (Homo sapiens) (UniProt P06241). As to conditions: at 0.1 µM.

Sequence of Serine/threonine-protein kinase Nek6 (Homo sapiens) (Q9HC98 whole entry): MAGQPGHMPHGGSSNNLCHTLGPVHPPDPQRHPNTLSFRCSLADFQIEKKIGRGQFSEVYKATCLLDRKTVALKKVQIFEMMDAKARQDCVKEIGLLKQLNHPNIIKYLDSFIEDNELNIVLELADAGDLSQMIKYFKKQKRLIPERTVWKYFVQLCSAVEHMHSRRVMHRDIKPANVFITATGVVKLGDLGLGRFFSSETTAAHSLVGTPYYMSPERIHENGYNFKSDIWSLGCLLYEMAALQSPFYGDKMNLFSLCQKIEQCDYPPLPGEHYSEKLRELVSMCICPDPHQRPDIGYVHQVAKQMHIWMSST
Sequence of Serine/threonine-protein kinase PLK1 (Homo sapiens) (P53350 whole entry): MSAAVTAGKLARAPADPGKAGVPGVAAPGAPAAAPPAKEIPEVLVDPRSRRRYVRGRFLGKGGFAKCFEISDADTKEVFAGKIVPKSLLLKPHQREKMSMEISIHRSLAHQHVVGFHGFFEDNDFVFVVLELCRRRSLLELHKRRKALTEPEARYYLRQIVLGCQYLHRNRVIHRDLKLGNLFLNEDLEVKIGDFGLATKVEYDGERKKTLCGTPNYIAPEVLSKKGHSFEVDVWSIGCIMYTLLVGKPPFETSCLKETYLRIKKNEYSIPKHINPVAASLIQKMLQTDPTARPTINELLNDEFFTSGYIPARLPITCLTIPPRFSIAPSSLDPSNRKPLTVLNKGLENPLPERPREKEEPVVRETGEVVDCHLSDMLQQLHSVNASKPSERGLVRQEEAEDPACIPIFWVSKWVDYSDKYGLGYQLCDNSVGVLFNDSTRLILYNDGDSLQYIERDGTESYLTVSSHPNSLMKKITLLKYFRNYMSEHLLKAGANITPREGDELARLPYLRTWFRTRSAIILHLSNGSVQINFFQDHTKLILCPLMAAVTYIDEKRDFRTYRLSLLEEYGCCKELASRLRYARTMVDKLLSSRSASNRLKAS
Sequence of Macrophage colony-stimulating factor 1 receptor (Homo sapiens) (P07333 whole entry): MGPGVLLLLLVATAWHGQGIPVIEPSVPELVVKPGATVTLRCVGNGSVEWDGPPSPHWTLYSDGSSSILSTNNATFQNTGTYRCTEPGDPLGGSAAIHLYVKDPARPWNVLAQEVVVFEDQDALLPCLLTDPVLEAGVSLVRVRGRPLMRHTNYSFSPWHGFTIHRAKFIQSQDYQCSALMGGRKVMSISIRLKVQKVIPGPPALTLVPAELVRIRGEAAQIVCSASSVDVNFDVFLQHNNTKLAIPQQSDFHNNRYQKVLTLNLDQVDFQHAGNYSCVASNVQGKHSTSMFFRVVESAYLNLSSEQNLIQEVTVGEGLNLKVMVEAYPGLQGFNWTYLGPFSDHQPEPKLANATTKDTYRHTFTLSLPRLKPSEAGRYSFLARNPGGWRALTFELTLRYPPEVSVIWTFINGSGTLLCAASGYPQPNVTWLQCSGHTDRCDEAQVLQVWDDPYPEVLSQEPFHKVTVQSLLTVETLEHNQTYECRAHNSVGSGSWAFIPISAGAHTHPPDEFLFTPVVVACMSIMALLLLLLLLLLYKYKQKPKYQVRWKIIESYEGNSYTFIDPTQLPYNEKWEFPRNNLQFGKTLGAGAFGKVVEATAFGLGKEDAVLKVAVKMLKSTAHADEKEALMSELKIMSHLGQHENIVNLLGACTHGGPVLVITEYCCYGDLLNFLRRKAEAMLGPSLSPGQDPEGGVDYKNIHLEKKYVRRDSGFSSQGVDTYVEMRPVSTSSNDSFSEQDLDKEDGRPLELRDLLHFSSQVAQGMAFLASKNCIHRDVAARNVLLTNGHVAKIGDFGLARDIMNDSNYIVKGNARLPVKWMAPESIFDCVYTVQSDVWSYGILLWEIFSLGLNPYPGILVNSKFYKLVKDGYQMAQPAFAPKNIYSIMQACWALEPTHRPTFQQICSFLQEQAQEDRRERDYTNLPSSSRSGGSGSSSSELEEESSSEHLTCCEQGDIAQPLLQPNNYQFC
Sequence of Vascular endothelial growth factor receptor 3 (Homo sapiens) (P35916 whole entry): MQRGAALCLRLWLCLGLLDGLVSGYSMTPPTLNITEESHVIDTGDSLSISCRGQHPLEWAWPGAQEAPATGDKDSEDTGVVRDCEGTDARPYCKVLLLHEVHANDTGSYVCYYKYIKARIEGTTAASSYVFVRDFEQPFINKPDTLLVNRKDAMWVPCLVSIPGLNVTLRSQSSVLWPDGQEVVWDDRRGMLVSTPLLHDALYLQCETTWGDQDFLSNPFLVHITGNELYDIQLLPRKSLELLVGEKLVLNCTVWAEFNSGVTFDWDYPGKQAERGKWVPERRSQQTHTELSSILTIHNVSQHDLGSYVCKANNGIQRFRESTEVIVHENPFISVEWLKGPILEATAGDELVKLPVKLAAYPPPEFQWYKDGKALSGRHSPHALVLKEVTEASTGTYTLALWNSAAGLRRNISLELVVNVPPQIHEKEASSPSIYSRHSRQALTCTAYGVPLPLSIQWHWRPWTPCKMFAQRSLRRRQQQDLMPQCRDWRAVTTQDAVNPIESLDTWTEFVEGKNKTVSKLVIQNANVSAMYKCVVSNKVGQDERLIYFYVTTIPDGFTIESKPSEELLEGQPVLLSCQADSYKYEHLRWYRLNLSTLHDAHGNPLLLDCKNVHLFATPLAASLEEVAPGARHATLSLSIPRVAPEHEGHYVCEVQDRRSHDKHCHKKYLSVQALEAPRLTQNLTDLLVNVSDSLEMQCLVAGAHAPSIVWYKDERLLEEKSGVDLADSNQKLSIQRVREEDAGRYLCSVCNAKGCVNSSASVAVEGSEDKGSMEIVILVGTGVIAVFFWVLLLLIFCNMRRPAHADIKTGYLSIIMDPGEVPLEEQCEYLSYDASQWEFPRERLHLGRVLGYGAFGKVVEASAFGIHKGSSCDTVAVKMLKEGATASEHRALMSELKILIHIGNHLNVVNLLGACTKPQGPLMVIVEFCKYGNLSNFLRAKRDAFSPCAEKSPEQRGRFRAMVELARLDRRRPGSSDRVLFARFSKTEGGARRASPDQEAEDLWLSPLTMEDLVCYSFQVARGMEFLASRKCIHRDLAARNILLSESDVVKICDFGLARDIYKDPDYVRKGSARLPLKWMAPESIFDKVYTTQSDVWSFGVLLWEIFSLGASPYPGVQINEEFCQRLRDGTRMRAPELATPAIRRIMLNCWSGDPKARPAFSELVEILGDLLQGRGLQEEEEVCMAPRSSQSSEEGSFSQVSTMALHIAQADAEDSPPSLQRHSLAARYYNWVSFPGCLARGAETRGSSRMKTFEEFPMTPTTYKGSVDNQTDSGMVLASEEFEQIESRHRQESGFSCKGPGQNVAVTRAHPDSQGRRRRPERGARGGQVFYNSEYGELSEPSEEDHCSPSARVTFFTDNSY
Sequence of Serine/threonine-protein kinase Nek7 (Homo sapiens) (Q8TDX7 whole entry, looked up): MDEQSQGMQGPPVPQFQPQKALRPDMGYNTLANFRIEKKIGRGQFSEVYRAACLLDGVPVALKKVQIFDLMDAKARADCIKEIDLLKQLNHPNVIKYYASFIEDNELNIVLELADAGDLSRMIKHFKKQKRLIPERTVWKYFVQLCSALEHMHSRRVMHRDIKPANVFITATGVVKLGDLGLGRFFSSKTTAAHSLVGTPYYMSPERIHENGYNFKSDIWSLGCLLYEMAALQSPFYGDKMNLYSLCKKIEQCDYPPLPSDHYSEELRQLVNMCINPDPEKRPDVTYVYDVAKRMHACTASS
Sequence of Tyrosine-protein kinase Fyn (Homo sapiens) (P06241 2-537 limits assumed): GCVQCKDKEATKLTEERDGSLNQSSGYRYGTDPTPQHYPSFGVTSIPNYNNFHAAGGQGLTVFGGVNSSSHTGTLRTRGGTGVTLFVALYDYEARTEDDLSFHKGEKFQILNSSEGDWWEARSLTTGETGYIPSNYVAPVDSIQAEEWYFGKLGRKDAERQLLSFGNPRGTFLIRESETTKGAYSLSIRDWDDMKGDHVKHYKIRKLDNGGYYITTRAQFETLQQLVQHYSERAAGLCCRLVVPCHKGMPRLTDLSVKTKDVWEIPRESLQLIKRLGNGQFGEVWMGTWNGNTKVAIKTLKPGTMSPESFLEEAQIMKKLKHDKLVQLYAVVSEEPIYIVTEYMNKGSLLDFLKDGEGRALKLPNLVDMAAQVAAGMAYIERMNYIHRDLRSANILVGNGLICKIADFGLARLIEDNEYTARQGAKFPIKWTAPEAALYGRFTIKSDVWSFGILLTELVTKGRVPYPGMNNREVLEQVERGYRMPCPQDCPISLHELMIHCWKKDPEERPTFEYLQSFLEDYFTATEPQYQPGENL

In general, inhibition refers to the drop in the measured response relative to a control, in per cent. In the case of `CN(c1ccc(NC(=O)Nc2c(Cl)cccc2Cl)cc1)c1ccnc(Nc2cccc(CS(C)(=O)=O)c2)n1`, the inhibition in test [1] stood at 8.6%; in [2] it was 1.38%; in test [3] it was 1.93%; in test [4], 0.12%; in [5] it was 1.07%; in [6] it was 0.64%. In addition, the inhibition is 1.86% in test [7]; 1.01% in [8]; 1.59% in test [9]; -4.22% in [10]; -6.03% in [11]; 0.57% in test [12]. The inhibition in test [13] is 0.37%; in test [14] it was 3.9%; in [15] it was 28.8%; in [16] it was 23%; in test [17], 41.7%; in test [18], 92.1%. Also, the values for the inhibition in [19] and in test [20] were 96.2% and 2.74%, respectively.

`Fc1ccc(-c2ncn(C3CCNCC3)c2-c2ccnc(Oc3ccc4c(c3)OCO4)n2)cc1`: the inhibition in [1] amounted to 5.91%; in test [2] it was 3.2%; in [3] it was 6.26%; in test [4], 7.49%; in test [5], 6.41%; in test [6], 1.13%. The inhibition is 1.67% in [7]; 2.69% in test [8]; 4.77% in test [9]; 7.85% in test [10]; 7.95% in [11]; 4.77% in test [12]. For the same molecule, the inhibition in [13] was 3.7%; in [14], 7.25%; in [15] it was -0.75%; in [16] it was 3.31%; in [17], 5.76%; in [18], 2.5%. Moreover, the values for the inhibition in test [19] and in test [20] were 12.1% and 1.06%, respectively.
